# Source: PubChem BioAssay AID1159580 (chemical genetic matrix, 2015)
# In all, about 5,500 compounds went through this assay and about 2,000 (36%) were called active. Not shown: some 18% with an inconclusive outcome. This is one part of the list. Unmarked numbers belong to inactive results. Cut-off read from the data, not from the text of the source: active = normalized growth mostly below about 0.91 (no sharp cut-off); inconclusive = no clear call, values can overlap the other calls; inactive = mostly above about 0.92.
# Test: chemical genetic growth profiling, strain panel (AID 1159580);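 note: tested at 20 µM; growth read once vehicle control cultures reached saturation at 30 °C; 1 = growth at the plate median or of vehicle wells; lower values mean less growth of the strain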
# Details: growth OD
compound,measurement,setting,value
CC(=O)[C@H]1CCC2C3CC=C4C[C@@H](O)CC[C@]4(C)C3CC[C@@]21C (stereo partly specified),normalized growth,"S. cerevisiae deletion strains, locus YKL009W, strain mrt4, active compounds read low",0.856 (active)
same,normalized growth,"S. cerevisiae deletion strains, locus YKL068W, active compounds read low",1.01
same,normalized growth,"S. cerevisiae deletion strains, locus YKL085W, strain MDH1 (second series), active compounds read low",0.982
same,normalized growth,"S. cerevisiae deletion strains, locus YKL085W, strain MDH1, active compounds read low",0.982
same,normalized growth,"S. cerevisiae deletion strains, locus YKL160W, strain elf1, active compounds read low",0.944
same,normalized growth,"S. cerevisiae deletion strains, locus YKL190W, strain CNB1, active compounds read low",0.97
same,normalized growth,"S. cerevisiae deletion strains, locus YKR001C, strain vps1, active compounds read low",0.991
same,normalized growth,"S. cerevisiae deletion strains, locus YKR026C, strain gcn3, active compounds read low",1.01
same,normalized growth,"S. cerevisiae deletion strains, locus YKR091W, strain srl3, active compounds read low",1.01
same,normalized growth,"S. cerevisiae deletion strains, locus YLL001W, strain dnm1, active compounds read low",0.928
same,normalized growth,"S. cerevisiae deletion strains, locus YLL026W, active compounds read low",0.912 (active)
same,normalized growth,"S. cerevisiae deletion strains, locus YLL041C, strain sdh2, active compounds read low",0.999
same,normalized growth,"S. cerevisiae deletion strains, locus YLR027C, strain aat2, active compounds read low",0.926
same,normalized growth,"S. cerevisiae deletion strains, locus YLR039C, strain RIC1, active compounds read low",0.487 (active)
same,normalized growth,"S. cerevisiae deletion strains, locus YLR058C, strain SHM2, active compounds read low",0.995
same,normalized growth,"S. cerevisiae deletion strains, locus YLR102C, strain apc9, active compounds read low",1.03
same,normalized growth,"S. cerevisiae deletion strains, locus YLR113W, strain HOG1, active compounds read low",1.01
same,normalized growth,"S. cerevisiae deletion strains, locus YLR221C, strain rsa3, active compounds read low",0.923
same,normalized growth,"S. cerevisiae deletion strains, locus YLR258W, strain gsy2, active compounds read low",0.961
same,normalized growth,"S. cerevisiae deletion strains, locus YLR262C, strain YPT6 (second series), active compounds read low",0.456 (active)
same,normalized growth,"S. cerevisiae deletion strains, locus YLR262C, strain YPT6, active compounds read low",0.532 (active)
same,normalized growth,"S. cerevisiae deletion strains, locus YLR268W, strain sec22, active compounds read low",0.949
same,normalized growth,"S. cerevisiae deletion strains, locus YLR320W, strain mms22, active compounds read low",0.646 (active)
same,normalized growth,"S. cerevisiae deletion strains, locus YLR330W, strain CHS5, active compounds read low",1.02
same,normalized growth,"S. cerevisiae deletion strains, locus YLR342W, strain FKS1 (second series), active compounds read low",0.896
same,normalized growth,"S. cerevisiae deletion strains, locus YLR342W, strain FKS1, active compounds read low",0.915
same,normalized growth,"S. cerevisiae deletion strains, locus YLR357W, strain rsc2, active compounds read low",1.09
same,normalized growth,"S. cerevisiae deletion strains, locus YLR370C, strain arc18, active compounds read low",0.987
same,normalized growth,"S. cerevisiae deletion strains, locus YLR371W, strain rom2, active compounds read low",1.02
same,normalized growth,"S. cerevisiae deletion strains, locus YLR384C, strain iki3, active compounds read low",0.998
same,normalized growth,"S. cerevisiae deletion strains, locus YLR418C, strain cdc73, active compounds read low",0.791 (active)
same,normalized growth,"S. cerevisiae deletion strains, locus YML016C, strain PPZ1, active compounds read low",1
same,normalized growth,"S. cerevisiae deletion strains, locus YML032C, strain rad52, active compounds read low",0.952
same,normalized growth,"S. cerevisiae deletion strains, locus YML120C, strain ndi1, active compounds read low",0.934
same,normalized growth,"S. cerevisiae deletion strains, locus YML124C, strain tub3, active compounds read low",1.04
same,normalized growth,"S. cerevisiae deletion strains, locus YMR058W, strain fet3, active compounds read low",0.946
same,normalized growth,"S. cerevisiae deletion strains, locus YMR078C, strain ctf18, active compounds read low",1.01
same,normalized growth,"S. cerevisiae deletion strains, locus YMR125W, strain sto1, active compounds read low",0.988
same,normalized growth,"S. cerevisiae deletion strains, locus YMR129W, active compounds read low",0.985
same,normalized growth,"S. cerevisiae deletion strains, locus YMR205C, strain PFK2, active compounds read low",0.944
same,normalized growth,"S. cerevisiae deletion strains, locus YMR223W, strain ubp8, active compounds read low",0.964
same,normalized growth,"S. cerevisiae deletion strains, locus YMR231W, strain pep5, active compounds read low",1
same,normalized growth,"S. cerevisiae deletion strains, locus YMR263W, strain SAP30, active compounds read low",0.979
same,normalized growth,"S. cerevisiae deletion strains, locus YMR307W, strain GAS1, active compounds read low",1.19
same,normalized growth,"S. cerevisiae deletion strains, locus YNL067W, strain RPL9B, active compounds read low",0.935
same,normalized growth,"S. cerevisiae deletion strains, locus YNL071W, strain lat1, active compounds read low",0.716 (active)
same,normalized growth,"S. cerevisiae deletion strains, locus YNL128W, strain TEP1, active compounds read low",1.01
same,normalized growth,"S. cerevisiae deletion strains, locus YNL153C, strain GIM3, active compounds read low",0.948
same,normalized growth,"S. cerevisiae deletion strains, locus YNL183C, strain NPR1, active compounds read low",0.866
same,normalized growth,"S. cerevisiae deletion strains, locus YNL209W, strain ssb2, active compounds read low",0.983
same,normalized growth,"S. cerevisiae deletion strains, locus YNL233W, strain BNI4, active compounds read low",0.93
same,normalized growth,"S. cerevisiae deletion strains, locus YNL248C, strain rpa49, active compounds read low",0.899
same,normalized growth,"S. cerevisiae deletion strains, locus YNL250W, strain rad50, active compounds read low",1
same,normalized growth,"S. cerevisiae deletion strains, locus YNL271C, strain bni1, active compounds read low",1.02
same,normalized growth,"S. cerevisiae deletion strains, locus YNL298W, strain CLA4, active compounds read low",0.999
same,normalized growth,"S. cerevisiae deletion strains, locus YNL307C, strain MCK1, active compounds read low",0.649 (active)
same,normalized growth,"S. cerevisiae deletion strains, locus YNL322C, strain KRE1 (second series), active compounds read low",1.03
same,normalized growth,"S. cerevisiae deletion strains, locus YNL322C, strain KRE1, active compounds read low",1.01
same,normalized growth,"S. cerevisiae deletion strains, locus YNR049C, strain mso1, active compounds read low",1.01
same,normalized growth,"S. cerevisiae deletion strains, locus YNR052C, strain pop2, active compounds read low",0.992
same,normalized growth,"S. cerevisiae deletion strains, locus YOL006C, strain TOP1, active compounds read low",0.68
same,normalized growth,"S. cerevisiae deletion strains, locus YOL012C, strain htz1",1.1
same,normalized growth,"S. cerevisiae deletion strains, locus YOL147C, strain pex11, active compounds read low",1.02
same,normalized growth,"S. cerevisiae deletion strains, locus YOR001W, strain rrp6, active compounds read low",0.904
same,normalized growth,"S. cerevisiae deletion strains, locus YOR061W, strain CKA2, active compounds read low",0.991
same,normalized growth,"S. cerevisiae deletion strains, locus YOR069W, strain VPS5, active compounds read low",1.01
same,normalized growth,"S. cerevisiae deletion strains, locus YOR070C, strain gyp1, active compounds read low",0.956
same,normalized growth,"S. cerevisiae deletion strains, locus YOR080W, strain dia2, active compounds read low",0.986
same,normalized growth,"S. cerevisiae deletion strains, locus YOR083W, strain WHI5, active compounds read low",0.907
same,normalized growth,"S. cerevisiae deletion strains, locus YOR106W, strain vam3, active compounds read low",0.927
same,normalized growth,"S. cerevisiae deletion strains, locus YOR136W, strain idh2, active compounds read low",1.01
same,normalized growth,"S. cerevisiae deletion strains, locus YOR144C, strain elg1, active compounds read low",1.03
same,normalized growth,"S. cerevisiae deletion strains, locus YOR184W, strain ser1, active compounds read low",0.75 (active)
same,normalized growth,"S. cerevisiae deletion strains, locus YOR231W, strain MKK1, active compounds read low",0.958
same,normalized growth,"S. cerevisiae deletion strains, locus YOR265W, strain rbl2, active compounds read low",0.967
same,normalized growth,"S. cerevisiae deletion strains, locus YOR270C, strain vph1, active compounds read low",0.783
same,normalized growth,"S. cerevisiae deletion strains, locus YOR290C, strain snf2, active compounds read low",0.947
same,normalized growth,"S. cerevisiae deletion strains, locus YOR316C, strain cot1, active compounds read low",1.03
same,normalized growth,"S. cerevisiae deletion strains, locus YPL051W, strain arl3, active compounds read low",0.903 (active)
same,normalized growth,"S. cerevisiae deletion strains, locus YPL055C, strain LGE1, active compounds read low",0.869
same,normalized growth,"S. cerevisiae deletion strains, locus YPL078C, strain atp4, active compounds read low",0.898
same,normalized growth,"S. cerevisiae deletion strains, locus YPL106C, strain sse1, active compounds read low",1.16 [resistant] (active)
same,normalized growth,"S. cerevisiae deletion strains, locus YPL240C, strain hsp82, active compounds read low",1
same,normalized growth,"S. cerevisiae deletion strains, locus YPL241C, strain CIN2, active compounds read low",1
same,normalized growth,"S. cerevisiae deletion strains, locus YPL256C, strain CLN2, active compounds read low",1.02
same,normalized growth,"S. cerevisiae deletion strains, locus YPR119W, strain clb2, active compounds read low",1.02
same,normalized growth,"S. cerevisiae deletion strains, locus YPR141C, strain kar3, active compounds read low",1.05
same,normalized growth,"S. cerevisiae deletion strains, locus YPR163C, strain tif3, active compounds read low",1.02
same,normalized growth,"S. cerevisiae deletion strains, locus YPR167C, strain met16, active compounds read low",1.01
same,normalized growth,"S. cerevisiae deletion strains, strain wtn01, active compounds read low",0.948
same,normalized growth,"S. cerevisiae strains, strain wild type, active compounds read low",0.962
